Measurements published in PubChem BioAssay AID1775 (NMMLSC, 2009).
“And” between values parts separate entries of the source, which are not always exact repeats. Identical values can stand only once. Hit rate of the full screen: of about 220,000 compounds, about 820 (0.37%) were called active. This is one part of a sample in which actives are shown more often than they occur. Cut-off read from the data, not from the text of the source: active = fluorescence above about 47; inactive = the rest.

Test: green autofluorescence of compounds with avidin beads – biophysical, 488/530 nm, flow cytometry, artefact control, profiling panel (AID 1775)
Settings: compound fluorescence 488/530 nm, at 10 µM, active compounds read high

Fluorescence (KMESF), inactive:
COC(=O)c1cn(C(=O)c2ccc(Cl)cc2)c2ccccc12 4
CC(CCc1ccccc1)NC(=O)c1ccc(Br)o1 (stereo not given) 8
O=C(/C=C/c1ccc(Cl)c([N+](=O)[O-])c1)c1ccc(O)cc1 6
CN(CCOc1ccccc1)Cc1nc2cc(Cl)ccc2c(=O)[nH]1 19
CC(C(=O)NC1CCCC1)N(c1ccc(Oc2ccccc2)cc1)S(C)(=O)=O (stereo not given) 9
CC(C)Cn1c(CN(Cc2ccccc2)Cc2ccccc2)nc2c1c(=O)n(C)c(=O)n2C 8
COc1cc(C(=O)NCc2nnc(SCC(=O)Nc3nc4ccc(C)cc4s3)o2)cc(OC)c1OC 19
Cc1nc2nc(SCC(=O)NCc3ccco3)nn2c(C)c1Cc1ccccc1 15
CC(C)CC(=O)N1CCC(O)(CS(=O)(=O)Cc2ccccc2)CC1 7
COc1ccc(NC(=O)C2C3C=CC(C3)C2C(=O)NCc2ccccn2)c(OC)c1 (stereo not given) 27
O=C(O)Cc1csc(-c2cccc(Oc3ccccc3)c2)n1 6 and 3
CCOC(=O)c1nc(C)n(-c2ccc(Cl)cc2Cl)n1 8
CCCCCCCCCCCCC(NC(C)=O)(C(=O)OCC)C(=O)OCC 6
O=C(c1ccc(F)cc1)N1CCC(n2nnc3ccccc32)CC1 34
O=C(/C(=N\O)n1cncn1)c1ccc(Br)cc1Br 5
CC(NC(=O)COC(=O)c1cc(=O)[nH]c2ccccc12)c1ccccc1 (stereo not given) 7
CC(=O)Nc1ccc(NC(=O)COc2ccccc2C(=O)Nc2cccc(Cl)c2Cl)cc1 14
O=C(NC1CC1)c1ccc(-c2ccccc2)cc1 11
O=C1CC(N2CCN(c3ccc(F)cc3)CC2)C(=O)N1c1ccccc1 (stereo not given) 9
O=C(NCc1csc(-c2cccs2)n1)C1CC1 2
CCOc1ccc(Br)cc1CSC(=N)N 8
Clc1ccc(C[n+]2cc(-c3ccccc3)n3c2CCC3)cc1 7
CCN(CC)C(=O)CC(c1ccc2c(c1)OCO2)c1c(OC)cc(OC)c2c(-c3ccccc3)cc(=O)oc12 (stereo not given) 8
C/C(=N\Nc1cccc(C(=O)O)c1)c1ccc2c(c1)Nc1ccccc1S2 11
COc1ccc(Nc2ncc(F)c(N3CCOCC3)n2)cc1 5
CCNC(=O)COc1cc(C)c(Br)c(C)c1 9

Fluorescence (KMESF), active:
CC(C)=CC(=O)Nc1nnc(-c2ccc(F)cc2)s1 71
CN(C)c1ccc(/C=C/C(=O)c2ccc(C(C)(C)C)cc2)cc1[N+](=O)[O-] 57
O=C(COc1ccc(Cl)cc1)NCCC1=CCCCC1 51
FC(F)Oc1ccccc1C1CC(c2ccc(Br)s2)Nc2ncnn21 (stereo not given) 72
